Assay outcomes: PubChem, National Center for Advancing Translational Sciences (NCATS)
Gal4-VP16 FLuc – Gal4-VP16 reporter inhibition counter-screen | Drosophila S2 Gal4-VP16 UAS-luciferase, luminescence, 20 h | Potency, µM (top dose mostly 53.6 µM), inactives show top-dose activity, negative = inhibition, most hits filed as inhibitors | 3.5% of 310,000 active;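 also: Gal4-VP16 expression switched on by copper sulfate through the metallothionein promoter; potency is read from the fitted curve at half-maximal effect; nearly all actives have a fitted effect of over 50% in size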
TSHR antagonist – blocks TSH signaling through the human TSH receptor. activity change, negative = inhibition, % at 11.5 µM. 0.2% of 330,000 active. TSHR-expressing cells, TSH-stimulated cAMP HTRF, 2 h; stronger effect = lower value;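 active = activity change below a set negative limit, meaning inhibition stronger than a set level, cut at about -70% in these data; inconclusive = activity change between two set negative limits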
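Read-out is FRET at 665 nm (cryptate excitation 337 nm) from a cryptate-tagged anti-cAMP antibody, competed by cell cAMP against cAMP-d2. Compounds are tested on freshly harvested TSHR cells challenged with 4nM TSH (EC80) for 2 hours at 37 deg C.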
ELG1 repair inh – inhibitors of ELG1-dependent DNA repair in HEK293T cells | HEK293T ELG1-luciferase reporter, luminescence, 16 h; DNA damage induced by 5-fluorouridine | Potency, µM (doses to about 46.1 µM), inactives show top-dose activity change, negative = inhibition, most hits filed as inhibitors | 2.3% of 330,000 active; also: potency is read from the fitted curve at half-maximal effect; nearly all actives have a fitted effect of over 55% in size
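Reporter activity after DNA damage by 5-fluorouridine is monitored. Compound-treated cells incubate 16 hr at 37 °C, then ONE-Glo is added for 30 min before luminescence reading.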
RORgamma inh – blocks mouse ROR gamma transcriptional activity; P51450; Drosophila S2 Gal4-RORgamma UAS-luciferase reporter, 20 h; Potency, µM (series often up to 53.6 µM), inactives show top-dose activity change, negative = inhibition, actives largely listed as inhibitors; 5.4% of 310,000 active; AID 2551; also: potency is read from the fitted curve at half-maximal effect; nearly all actives have a fitted effect of over 60% in size
Target sequence (P51450 whole entry, looked up, the tested form may be a part): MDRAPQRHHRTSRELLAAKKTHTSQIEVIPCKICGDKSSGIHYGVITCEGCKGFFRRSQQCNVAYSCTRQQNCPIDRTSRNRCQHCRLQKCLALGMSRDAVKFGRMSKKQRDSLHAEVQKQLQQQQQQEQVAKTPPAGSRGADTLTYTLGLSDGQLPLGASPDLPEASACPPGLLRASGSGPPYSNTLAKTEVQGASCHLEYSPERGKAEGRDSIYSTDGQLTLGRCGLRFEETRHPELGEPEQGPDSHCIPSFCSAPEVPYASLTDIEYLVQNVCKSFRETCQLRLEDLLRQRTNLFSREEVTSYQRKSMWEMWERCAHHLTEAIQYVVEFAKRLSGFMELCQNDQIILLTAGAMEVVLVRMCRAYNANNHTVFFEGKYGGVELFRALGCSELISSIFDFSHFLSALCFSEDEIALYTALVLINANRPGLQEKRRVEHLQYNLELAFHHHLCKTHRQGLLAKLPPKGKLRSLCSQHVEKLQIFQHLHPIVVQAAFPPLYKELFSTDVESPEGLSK
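Stably transfected Drosophila Schneider cells are the test system, with ROR gamma fused to Gal4 and luciferase under UAS control; luminescence is read after 20 hr of 700 uM copper sulfate induction at ambient temperature.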
Coupling enz – counter-screen for Giardia aldolase inhibitors: coupling enzyme system. AID 2472. activity change, negative = inhibition, % at 58.2 µM, hits read low. 0.67% of 290,000 active. coupling enzyme system counterscreen, AmpLite Red fluorescence; in the data active = activity change below about -30%
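Fluorescence at 525 nm excitation and 598 nm emission measured inhibition of the coupled detection system without aldolase. Compounds (at 57.5 uM final) were preincubated 10 min at room temperature with coupling enzyme reagent before a 20 min substrate/AmpLite Red step.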
* = called active by the depositor; ? = inconclusive; . = no result shown. The list is not random: actives were taken first. Their share in the collection is about 8%. Unless noted, calls follow the shape of the dose curve; as a rule, active = well fitted curve in the direction sought with a large enough effect; inconclusive = small, poorly fitted or top-dose-only effect, or another doubt; inactive = no such curve, though single readings can be large; an effect the other way counts as inactive or inconclusive. % is scaled to controls: 0 for no effect and ±100 for the full control effect.

SMILES	Gal4-VP16 FLuc	TSHR antagonist	ELG1 repair inh	RORgamma inh	Coupling enz
CSc1cccc(NS(=O)(=O)c2ccc3c(c2)CCN3C(C)=O)c1	4.5µM*	-10	?	?	1
CC1CCC(C(C)C)C(OC(=O)Cn2c(-c3ccc(Cl)cc3)[n+](C)c3ccccc32)C1 (stereo unspecified)	?	-7	?	?	-1
CCOC(=O)c1sc(N2N=C(C)C(N=Nc3cccc(C)c3)C2=O)nc1C (stereo unspecified)	?	-6	11%	11µM*	4
CC(=O)N1c2ccc(Cl)cc2C2C=CCC2C1c1cccc2ccccc12 (stereo unspecified)	22µM*	10	23µM*	?	-8
COc1cc2c(cc1OC)[C@@H](NC(=O)CCc1ccccc1)[C@H](O)C2	.	22	4%	.	.
CC(C)(C)CC(=O)NC(=S)Nc1ccccc1C(F)(F)F	20µM*	9	3%	3.2µM*	-1
C/C(=N\NC(=O)C1CC1)c1ccc(OC(F)F)cc1OC(F)F	-23%	5	6%	?	0
Cc1ccc(Nc2c(-c3ccccn3)nc3cc(C)ccn23)cc1	?	-7	?	13µM*	0
CC(=O)c1c(C)[nH]c(C(=O)OCC(=O)Nc2cc(Cl)ccc2[N+](=O)[O-])c1C	16µM*	-77*	18µM*	?	-2
C#CC[N+](C)(C)CCCCCCCCCCCC	11µM*	9	-26%	?	3
O=C(Nc1ccc(NC(=O)c2ccc(Cl)c(S(=O)(=O)N3CCOCC3)c2)cc1)c1ccccc1	-3%	-2	?	-15%	1
Cc1nc([N+](=O)[O-])c(Br)n1Cc1ccccc1	?	6	?	?	0
O=C(Nc1nnc(-c2ccc(Cl)cc2)o1)Nc1ccccc1Cl	-4%	.	22%	-5%	1
C[C@H](NC(=O)c1nc[nH]c1C(=O)N[C@@H](Cc1ccccc1)C(=O)OCc1ccccc1)C(=O)OCc1ccccc1	?	-4	-4%	11µM*	-7
O=C(NCc1cccnc1)c1ccc(Cn2c(=S)[nH]c3ccc(Br)cc3c2=O)cc1	24%	-4	-3%	1%	2
C=CCn1c(C2CCCCC2)n[nH]c1=S	?	-4	7%	4µM*	2
CCCn1c(SCC(=O)N2c3ccccc3CC2C)n[nH]c1=O (stereo unspecified)	.	-4	10%	.	.
Cc1ccc(NC(=S)c2nc3ccccc3[nH]2)c(C)c1	?	5	?	14µM*	0
COc1ccc(OC)c(NC(=O)c2ccccc2N(Cc2ccccc2)S(C)(=O)=O)c1	-5%	2	?	?	-1
COc1ccc(-c2cc(C(F)(F)F)n3nc(C(=O)NCCN4CCOCC4)cc3n2)cc1	2%	-2	-1%	-16%	1
COc1ccc(C(c2c(C)[nH]n(C(N)=S)c2=O)C(C#N)C#N)cc1 (stereo unspecified)	4.5µM*	-10	?	4.5µM*	-1
CC(C)c1cccc2nc3c(c(C(C)(C)C)c12)Cn1c-3cccc1=O	1%	.	.	32%	-2
Cc1nc(NN)c2c3c(sc2n1)COC(C)(C)C3	-21%	4	-5%	13µM*	-3
Cc1cccc(C)c1OCC(O)CNS(=O)(=O)c1ccccc1C(=O)N1CCCCC1 (stereo unspecified)	-4%	-9	16µM*	-3%	-2
CN(/N=C/c1ccco1)C1=NS(=O)(=O)c2ccccc21	-12%	2	-2%	-3%	1
SMILES	Gal4-VP16 FLuc	TSHR antagonist	ELG1 repair inh	RORgamma inh	Coupling enz
COc1ccc(-c2ccoc2)cc1C1C2C=CCC(C)C2C(=O)N1Cc1ccccc1 (stereo unspecified)	?	.	.	-40%	-1
Cc1cc(C(=O)COC(=O)c2ccccc2Br)c(C)n1CC1CCCO1 (stereo unspecified)	8.9µM*	-8	?	14µM*	-6
COc1cc(/C=C/C(=O)N2CCCCC2=O)cc(OC)c1OC	7.9µM*	.	.	7.1µM*	4
CCCCOc1ccc(C(=O)NCC(=O)NCC2CCCO2)cc1 (stereo unspecified)	0%	-12	1%	5%	.
CN(CC(=O)Nc1ccc(F)c(F)c1F)c1ncnc2sccc12	-4%	-10	?	23%	0
O=C(NNC1=Nc2cc([N+](=O)[O-])ccc2OC1)c1ccccc1Cl	-19%	-10	?	1µM*	-1
Cc1cc2nc(CCN3CCOCC3)n(S(=O)(=O)c3ccc(C(C)(C)C)cc3)c2cc1C	1%	6	21µM*	12%	1
CC1(C)C(O)=C(c2nc3ccccc3[nH]2)C(=N)N1c1ccccc1	11µM*	-1	2%	1.8µM*	0
CS(=O)(=O)c1nc2ccccc2n1Cc1ccccc1	0%	-7	-10%	0%	2
COc1ccc(NC(=S)NCCc2ccccc2)c(C)c1	4µM*	11	-24%	6.3µM*	2
O=C1CCC([N+](=O)[O-])C(c2ccccc2C(F)(F)F)N1 (stereo unspecified)	-1%	-5	13%	-14%	0
COC(=O)[C@]1(Cc2ccccc2)N[C@H](CN(C)C(=O)c2ccccc2)[C@@H]2C(=O)N(Cc3ccccc3)C(=O)[C@@H]21	.	-7	-14%	.	.
Cc1ccc([N+](=O)[O-])cc1NC(=O)Nc1cccc(F)c1	?	-19	16µM*	?	-1
CC1CCCN(CCCNC(=O)c2nn(C)c3c2CS(=O)(=O)c2ccccc2-3)C1 (stereo unspecified)	-12%	7	6%	-26%	.
CC(C)CC(=O)NC(=S)Nc1nc(-c2ccccc2)cs1	5.6µM*	8	?	6.3µM*	5
COc1ccccc1Nc1ncc(C(=O)N2CCC(C(N)=O)CC2)c2ccccc12	-2%	3	0%	-39%	-34*
Cc1csc2ncnc(NNC(=O)c3ccc(Cl)cc3)c12	4.5µM*	-11	-9%	1.8µM*	-2
CN(C)/C=C/C(=O)c1ccc2noc(-c3ccc(F)cc3)c2c1	1%	3	8.2µM*	13%	1
O=C(COc1ccccc1Cl)Nc1ccc(N2CCN(C(=O)c3ccccc3)CC2)cc1	-29%	-25	13µM*	?	.
COc1ccc(CNC(=O)[C@@H](NC(=O)C2CCN(S(=O)(=O)c3ccccc3)CC2)C(C)C)cc1	1%	18	3%	13%	.
Cc1ccc[n+](CC(=O)Nc2cc(C(F)(F)F)ccc2Cl)c1	-3%	3	4%	-19%	2
Cc1cc(Nc2ccccc2)n(-c2nc3ccccc3[nH]2)n1	3.5µM*	27	-26%	1.6µM*	-9
O=C(/C=C/c1ccc(Cl)cc1)c1cccnc1	20µM*	27	?	?	2
Cc1ccc(-c2csc3ncnc(N4CCN(c5ccccc5O)CC4)c23)cc1	-5%	-5	5.8µM*	13%	.
